Conditions in all cases: concentration: 1 μM,replicates: in singlicate; n = 1
The test system of experiment [1] is EPHA7.
Experiment [2] deals with EPHA8.
Experiment [3] relates to EPHB1.
For experiment [4], the system named is EPHB2.
The test system of experiment [5] is EPHB3.
Experiment [6] has as its system EPHB4.
Experiment [7] relates to EPHB6.
Experiment [8] relates to ERBB2.
Experiment [9] deals with ERBB3.
Experiment [10] deals with ERBB4.
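Further: KINOMEscan kinase panel screen.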

As to `CCn1c(-c2nonc2N)nc2cncc(CNC3CCNCC3)c21.Cl` [SB-747651], the “%Inh” value turned out to be 9% in [1]; 0% in experiment [2]; 12% in experiment [3]; 0% in [4]; 8% in [5]; 0% in [6]. Moreover, the “%Inh” value is 0% in experiment [7], 21% in experiment [8], 8% in experiment [9] and 0% in experiment [10].

On to `CC(=O)Nc1ccc(-c2cc3ncnc(SCC(=O)O)c3s2)cc1`, for which the “%Inh” value in experiment [1] is 0%; in [2], 0%; in [3] it was 0%; in experiment [4], 10%; in [5], 22%; in experiment [6], 23%. Moreover, the “%Inh” value in experiment [7] was found to be 84%; in [8], 6%; in experiment [9], 8%; in [10] it was 3%.

With `Cc1ccc(C(=O)Nc2ccc(Oc3ccc4nc(NC(=O)C5CC5)cn4c3)c(F)c2)c(=O)n1-c1ccccc1`, the “%Inh” value is 74% in experiment [1]; 99.8% in experiment [2]; 83% in experiment [3]; 94.8% in experiment [4]; 11% in [5]; 75% in experiment [6]. In addition, the “%Inh” value in experiment [7] is given as 99.1%; in experiment [8], 30%; in experiment [9], 43%; in experiment [10], 3%.

For the molecule `COc1cccc(CNC(=O)NC2CCN(c3ccnc(Nc4cc(OC)c(OC)c(OC)c4)n3)C2)c1` (stereo not shown) [GSK1379765], the “%Inh” value in experiment [1] was found to be 6%; in experiment [2], 13%; in experiment [3], 13%; in [4], 0%; in [5] it was 20%; in experiment [6], 8%. Moreover, the “%Inh” value amounted to 92.6% in experiment [7], 17% in experiment [8], 28% in experiment [9] and 38% in experiment [10].

As to `CS(=O)(=O)Nc1ccc(-c2ccnc3[nH]ccc23)cc1` [GSK993273], the “%Inh” value was 13% in experiment [1]; 18% in experiment [2]; 19% in [3]; 6% in experiment [4]; 18% in [5]; 0% in experiment [6]. In addition, the “%Inh” value was determined as 5% in experiment [7], 15% in [8], 0% in [9] and 0% in [10].

On to `COc1cccc(OC)c1C(=O)Nc1cccc(-c2nn3ccccc3c2-c2ccnc(Nc3cccc(F)c3)n2)c1` [GSK361065], for which the “%Inh” value in [1] is 14%; in experiment [2], 17%; in experiment [3] it was 100%; in experiment [4], 0%; in [5], 8%; in [6], 8%. Besides, the “%Inh” value in [7] stood at 42%; in [8] it was 61%; in experiment [9] it was 0%; in experiment [10], 84%.

On to `COc1ccc(Nc2nccc(N3CCC(NC(=O)c4cccc(C#N)c4)C3)n2)cc1` (stereo not shown) [GSK1379730], for which the “%Inh” value in [1] is 3%; in experiment [2] it was 18%; in [3] it was 0%; in experiment [4], 0%; in [5] it was 3%; in experiment [6], 0%. Moreover, the “%Inh” value in experiment [7], in experiment [8], in experiment [9] and in experiment [10] was 0% throughout.

As for `Cc1n[nH]c2cc(Nc3ccnc(Nc4cccc(CN5CCOCC5)c4)n3)ccc12` [GW682569], the “%Inh” value in experiment [1] is on record as 0%; in experiment [2], 9%; in experiment [3], 19%; in experiment [4], 13%; in experiment [5], 12%; in experiment [6] it was 11%. Also, the “%Inh” value is 87% in [7], 27% in [8], 12% in [9] and 43% in [10].

In the case of `CN1CCN(CCCNc2nccc(-c3c(-c4ccc(F)cc4)nn4cc(C(N)=O)ccc34)n2)CC1` [GW622475], the “%Inh” value stood at 8% in experiment [1]; 26% in experiment [2]; 35% in experiment [3]; 26% in [4]; 0% in experiment [5]; 20% in [6]. Besides, the “%Inh” value in [7] was determined as 44%; in [8], 24%; in experiment [9], 0%; in experiment [10], 63%.

With `Cc1cccc2c(-c3ccncc3)c(-c3ccc(F)cc3)nn12.Cl` [GW461487], the “%Inh” value in experiment [1] came to 9%; in [2] it was 16%; in experiment [3], 5%; in experiment [4] it was 94.5%; in experiment [5], 7%; in [6], 0%. The “%Inh” value in [7] was 26%; in [8], 1%; in [9] it was 0%; in experiment [10], 16%.

`CC(=O)c1c(-c2ccncc2)[nH]c(-c2ccncc2)c1C` [GW493036]: the “%Inh” value in [1] came to 1%; in experiment [2] it was 6%; in experiment [3], 12%; in experiment [4], 0%; in [5] it was 3%; in [6] it was 18%. Also, the “%Inh” value in [7] stood at 0%; in experiment [8], 0%; in [9], 17%; in experiment [10], 34%.

Take `Cn1cc(-c2cccc3c(N)c(C(N)=O)nnc23)cn1`: the “%Inh” value in experiment [1] is reported as 6%; in [2], 13%; in experiment [3] it was 4%; in experiment [4] it was 12%; in experiment [5], 11%; in experiment [6], 5%. Moreover, the “%Inh” value is 16% in [7], 14% in [8], 27% in experiment [9] and 0% in experiment [10].

As for `C[C@@H](Oc1cc(-n2cnc3cc(-c4ccncc4)ccc32)sc1C(N)=O)c1ccccc1Cl` [GSK479719], the “%Inh” value came to 8% in experiment [1]; 15% in [2]; 9% in experiment [3]; 0% in [4]; 18% in [5]; 12% in experiment [6]. The “%Inh” value in experiment [7], in experiment [8], in [9] and in experiment [10] was 0% each time.

`C[C@@H](Oc1cc(-n2cnc3ccc(-c4ccncc4)cc32)sc1C(N)=O)c1ccccc1Cl` [GSK483724]: the “%Inh” value in experiment [1] was determined as 14%; in [2], 23%; in [3] it was 26%; in experiment [4], 0%; in experiment [5], 9%; in [6], 10%. In addition, the “%Inh” value was determined as 0% in experiment [7], 14% in experiment [8], 0% in experiment [9] and 41% in experiment [10].

Regarding `COc1cccc(C2=C(Nc3cccc(Cl)c3)C(=O)NC2=O)c1` [SB-341556], the “%Inh” value is 7% in experiment [1]; 20% in experiment [2]; 0% in experiment [3]; 0% in experiment [4]; 17% in experiment [5]; 4% in experiment [6]. Further, the “%Inh” value came to 29% in experiment [7], 0% in [8], 0% in [9] and 0% in experiment [10].

`Cn1ccc2ncnc(Oc3ccc(NC(=O)Nc4cc(C(C)(C)C)on4)c(Cl)c3)c21`: the “%Inh” value in [1] stood at 90%; in experiment [2], 98.9%; in experiment [3], 65%; in [4], 78%; in experiment [5] it was 40%; in experiment [6] it was 35%. The “%Inh” value in [7] was determined as 64%; in [8], 81%; in experiment [9], 5%; in experiment [10], 0%.

Source of the values: PMC5540273 (PLoS ONE, 2017).
